Reference: PubChem BioAssay AID1259421 (Broad Institute, 2018)
Where “and” joins values, the source holds several entries; their conditions need not be identical. Equal entries are not always repeated. The whole screen tested about 6,400 compounds, of which about 610 (9.5%) were called active. Cut-off read from the data, not from the text of the source: active = activity change below about -70%; inconclusive = no clear call, values can overlap the other calls; inactive = above that. Shown is part of a subset that was picked to be rich in actives. Some structures have more than one record in an assay (separate samples or runs), and their calls can disagree.

Test: Toxoplasma gondii ME49Luc growth in HeLa cells, luciferase, no IFN-y, primary screen (AID 1259421)
Details: T. gondii ME49Luc in HeLa, 72 h, stronger effect = lower value, concentration not given here
In the case of `CNc1cc(OC)c(C(=O)N[C@@H]2CCN(Cc3ccccc3)[C@@H]2C)cc1Cl` (racemic), the activity change, negative = inhibition is reported as 26% (inactive). With `CN(C)CCCc1cc(C(=O)Nc2ccc(-c3ccncc3)cc2)ccc1O` the activity change, negative = inhibition was 4.74% (inactive). With `COc1cc2c(c(OC)c1OC)-c1c(cc3c(c1OC)OCO3)C[C@H](C)[C@@H](C)C2` the activity change, negative = inhibition was 13.7% (inactive). With `CCCCCCCCCCCCCCCCCCCCCC(=O)O` the activity change, negative = inhibition was -1.78% (inactive). In the case of `CC(C)n1nc(-c2ccc3oc(N)nc3c2)c2c(N)ncnc21`, the activity change, negative = inhibition is reported as -74.3% (active). In the case of `C=C(NC(=O)C(=C)NC(=O)c1csc(C2=N[C@H]3c4csc(n4)[C@H]4NC(=O)c5csc(n5)[C@H]([C@@](C)(O)[C@@H](C)O)NC(=O)[C@H]5CSC(=N5)/C(=C/C)NC(=O)[C@H]([C@@H](C)O)NC(=O)c5csc(n5)[C@]3(CC2)NC(=O)[C@H](C)NC(=O)C(=C)NC(=O)[C@H](C)NC(=O)[C@H](C(C)CC)N[C@@H]2C=Cc3c([C@H](C)O)cc(nc3[C@H]2O)C(=O)O[C@@H]4C)n1)C(N)=O` (stereo not given in full), the activity change, negative = inhibition is reported as -5.27% (inactive). In the case of `N#C/C(=C(/N)Sc1ccc(N)cc1)c1ccccc1C(F)(F)F`, the activity change, negative = inhibition is reported as 7.26% (inactive). In the case of `CC(C)(C)c1cc(/C=C(\C#N)C(N)=S)cc(C(C)(C)C)c1O`, the activity change, negative = inhibition is reported as -82.2% (active) and -86% (active). For `C=C[C@H]1CN2CC[C@H]1C[C@@H]2[C@H](O)c1ccnc2ccc(OC)cc12`, the activity change, negative = inhibition was -4.38% (inactive). With `C#C[C@]1(O)CCC2C3CCC4=CC(=O)CC[C@@H]4C3CC[C@@]21CC` (stereo not given in full) the activity change, negative = inhibition was -16.7% (inactive). In the case of `CC1O[C@@H](Oc2c(-c3ccc(O)c(O)c3)oc3cc(O)cc(O)c3c2=O)[C@H](O)[C@H](O)[C@H]1O` (stereo not given in full), the activity change, negative = inhibition is reported as 5.62% (inactive). For `COc1c(C)c2c(c(O)c1C/C=C(\C)CCC(=O)O)C(=O)OC2`, the activity change, negative = inhibition was -74.4% (active) and -89.1% (active). In the case of `C=C1CCC2C(CC2(C)C)C(=O)CCC1O` (stereo not given), the activity change, negative = inhibition is reported as 4.7% (inactive). For `Nc1ncnc2c1ncn2C1OC(COP(=O)(O)O)C(O)C1O` (stereo not given) (tested in a mixture with another compound), the activity change, negative = inhibition was 1.1% (inactive). With `COc1ccc(-c2coc3cc(O)ccc3c2=O)c(O)c1O` the activity change, negative = inhibition was 2.93% (inactive). For `COc1nccc(-c2c(-c3ccc(F)cc3)ncn2C2CCC(O)CC2)n1` (stereo not given), the activity change, negative = inhibition was -77.2% (active). With `CCn1ccnc1CC1COc2ccccc2O1` (stereo not given) the activity change, negative = inhibition was 16.5% (inactive) and 6.37% (inactive). In the case of `CC[C@@H]1OC(=O)C[C@@H](O)[C@H](C)[C@@H](O[C@@H]2O[C@H](C)[C@@H](O)[C@H](N(C)C)[C@H]2O)[C@@H](CCN2C[C@H](C)C[C@H](C)C2)C[C@@H](C)C(=O)/C=C/C(C)=C\[C@@H]1CO[C@@H]1O[C@H](C)[C@@H](O)[C@@H](OC)[C@H]1OC`, the activity change, negative = inhibition is reported as 17.5% (inactive). With `Oc1ccc(-c2nc(-c3ccc(F)cc3)c(-c3ccncc3)[nH]2)cc1` the activity change, negative = inhibition was -91.7% (active) and -92.7% (active). In the case of `CC(C)(C)c1[nH]cnc1/C=c1\[nH]c(=O)/c(=C/c2ccccc2)[nH]c1=O`, the activity change, negative = inhibition is reported as -85.5% (active). In the case of `CCCCCCCCCC(=O)N[C@@H](Cc1c[nH]c2ccccc12)C(=O)N[C@H](CC(N)=O)C(=O)N[C@@H](CC(=O)O)C(=O)N[C@@H]1C(=O)NCC(=O)N[C@@H](CCCN)C(=O)N[C@@H](CC(=O)O)C(=O)N[C@H](C)C(=O)N[C@@H](CC(=O)O)C(=O)NCC(=O)N[C@H](CO)C(=O)N[C@@H]([C@@H](C)CC(=O)O)C(=O)N[C@@H](CC(=O)c2ccccc2N)C(=O)O[C@@H]1C`, the activity change, negative = inhibition is reported as 5.37% (inactive). For `NCC[C@@H](O)C(=O)N[C@@H]1C[C@H](N)[C@@H](O[C@H]2O[C@H](CN)[C@@H](O)[C@H](O)[C@H]2O)[C@H](O)[C@H]1O[C@H]1O[C@H](CO)[C@@H](O)[C@H](N)C1O` (stereo not given in full), the activity change, negative = inhibition was 22.8% (inactive). For `CC(=O)OCC(=O)[C@@]1(O)CCC2C3CCC4=CC(=O)CC[C@]4(C)[C@@]3(F)[C@@H](O)C[C@@]21C` (stereo not given in full), the activity change, negative = inhibition was -4.8% (inactive). In the case of `COc1ccccc1N1CCN(CCCCNC(=O)c2ccc(-c3ccc(C(C)=O)cc3)cc2)CC1`, the activity change, negative = inhibition is reported as 7.26% (inactive). For `CC(=O)c1cc([N+](=O)[O-])c(Sc2ccc(F)cc2F)s1`, the activity change, negative = inhibition was -85.3% (active). For `CC(=O)c1ccc2c(c1)N(CCCN1CCN(CCO)CC1)c1ccccc1S2`, the activity change, negative = inhibition was 15.8% (inactive). For `CC[C@@]1(O)C(=O)OCc2c1cc1n(c2=O)Cc2cc3c([N+](=O)[O-])cccc3nc2-1`, the activity change, negative = inhibition was -85.8% (active). In the case of `N[C@@H]1c2cccnc2[C@H](OC(=O)N2CCC(n3c(=O)[nH]c4ncccc43)CC2)CC[C@H]1c1cccc(F)c1F`, the activity change, negative = inhibition is reported as -1.69% (inactive). In the case of `COc1cc2c(N3CCN(C(=O)Nc4ccc(OC(C)C)cc4)CC3)ncnc2cc1OCCCN1CCCCC1`, the activity change, negative = inhibition is reported as 11% (inactive). For `O=C(Oc1cccc2cccnc12)c1ccccc1`, the activity change, negative = inhibition was 9.16% (inactive) and -0.158% (inactive). In the case of `C[C@]12CC[C@@H]3c4ccc(O)cc4CC[C@H]3[C@@H]1CC[C@@H]2O`, the activity change, negative = inhibition is reported as -81.4% (active) and -83.1% (active). In the case of `NCCCCCCNS(=O)(=O)c1cccc2ccccc12`, the activity change, negative = inhibition is reported as 3.17% (inactive). For `NCCNS(=O)(=O)c1cccc2c(Cl)cccc12`, the activity change, negative = inhibition was -0.625% (inactive). In the case of `C[C@@H]1O[C@@H](OC[C@H]2OC(Oc3c(-c4ccc(O)c(O)c4)oc4cc(O)cc(O)c4c3=O)[C@H](O)[C@@H](O)[C@@H]2O)[C@H](O)[C@H](O)[C@H]1O` (stereo not given in full), the activity change, negative = inhibition is reported as 0.376% (inactive). For `CCC(=O)OCC(=O)C1(OC(=O)CC)[C@H](C)C[C@H]2C3[C@H](Cl)CC4=CC(=O)C=C[C@]4(C)[C@H]3[C@@H](O)C[C@@]21C` (stereo not given in full), the activity change, negative = inhibition was 11.6% (inactive). For `COc1ccc2nc([S@@](=O)Cc3ncc(C)c(OC)c3C)[nH]c2c1`, the activity change, negative = inhibition was -6.99% (inactive) and 19.3% (inactive). For `N#CC(C#N)Cc1ccc(O)cc1`, the activity change, negative = inhibition was 0.596% (inactive). With `CN1C2CC(OC(=O)C(CO)c3ccccc3)CC1C1OC12` (stereo not given) the activity change, negative = inhibition was 11.1% (inactive). For `CN(C)CCOc1ccc(-c2nc(-c3ccc4c(c3)CC/C4=N\O)c(-c3ccncc3)[nH]2)cc1`, the activity change, negative = inhibition was -76.7% (active). In the case of `N=C1CCCN1Cc1[nH]c(=O)[nH]c(=O)c1Cl`, the activity change, negative = inhibition is reported as 3.86% (inactive). For `S=c1nc[nH]c2[nH]ncc12`, the activity change, negative = inhibition was -6.21% (inactive). With `CNC(=O)[C@H]1O[C@@H](n2cnc3c(NCc4cccc(I)c4)nc(Cl)nc32)[C@H](O)[C@@H]1O` the activity change, negative = inhibition was -25.8% (inactive). With `COc1cc2nc(N3CCN(C(=O)c4ccco4)CC3)nc(N)c2cc1OC` the activity change, negative = inhibition was 0.803% (inactive) and 4.94% (inactive). With `CC(C)NC[C@@H](C(=O)N1CCN(c2ncnc3c2[C@H](C)C[C@@H]3O)CC1)c1ccc(Cl)cc1` the activity change, negative = inhibition was 9.17% (inactive). For `COc1ccc2c(c1)OC1(O)COc3cc(OC)c(OC)cc3C1=C2` (stereo not given), the activity change, negative = inhibition was 10.6% (inactive). For `C=CC(=O)Nc1ccc(OC)cc1`, the activity change, negative = inhibition was 7.75% (inactive). For `COc1cc(OC)c(NC(=O)Nc2cc(C)on2)cc1Cl`, the activity change, negative = inhibition was 4.07% (inactive) and 26.1% (inactive). For `O=C(CCCCCCNC(=O)c1cnc(N(c2ccccc2)c2ccccc2)nc1)NO`, the activity change, negative = inhibition was -10.9% (inactive). With `O=C(/C=C/c1ccccc1)c1ccc(O)cc1` the activity change, negative = inhibition was -8.89% (inactive). For `COc1cccc(/C=N/N=C/c2cccc(OC)c2)c1`, the activity change, negative = inhibition was 6.04% (inactive). In the case of `CC(C)NC[C@@H](O)c1ccc(NS(C)(=O)=O)cc1`, the activity change, negative = inhibition is reported as 2.38% (inactive). In the case of `CC(=O)O[C@@H]1c2c(ccc3ccc(=O)oc23)OC(C)(C)[C@@H]1OC(=O)CC(C)C`, the activity change, negative = inhibition is reported as -2.35% (inactive). In the case of `Cc1ccc([N+](=O)[O-])cc1S(=O)(=O)N(C)/N=C/c1cnc2ccc(Br)cn12`, the activity change, negative = inhibition is reported as -80.3% (active). In the case of `CC(=O)[C@]1(O)Cc2c(O)c3c(c(O)c2[C@@H](O[C@H]2C[C@H](N)[C@H](O)[C@H](C)O2)C1)C(=O)c1ccccc1C3=O`, the activity change, negative = inhibition is reported as -72.5% (active) and -66% (inactive) and -71.5% (active). In the case of `CCC[N+]12C3C[C@H](C4C(O)[C@]5(C[C@@H]41)c1ccccc1N(C)[C@@H]35)[C@H](CC)[C@H]2O` (stereo not given in full), the activity change, negative = inhibition is reported as 10.9% (inactive). With `O=C(C[C@H]1NCCC[C@@H]1O)Cn1cnc2cc(Br)c(Cl)cc2c1=O` the activity change, negative = inhibition was -86% (active). In the case of `CC1(C)C2CC[C@]3(C)C(C(=O)C=C4[C@@H]5C[C@@](C)(C(=O)O)CC[C@]5(C)CC[C@]43C)[C@@]2(C)CC[C@@H]1OC(=O)CCC(=O)O` (stereo not given in full), the activity change, negative = inhibition is reported as 6.36% (inactive). In the case of `C[C@@H](O)CNC(C)(C)CC(=O)N[C@@H]1CCc2ccccc2N(Cc2ccc(-c3ccccc3-c3nn[nH]n3)cc2)C1=O`, the activity change, negative = inhibition is reported as 8.07% (inactive). In the case of `CCc1cn([C@H]2C[C@H](O)[C@@H](CO)O2)c(=O)[nH]c1=O`, the activity change, negative = inhibition is reported as 13.9% (inactive). For `Cc1cc2c(C(C)C)c(O)c(O)c(C=O)c2c(O)c1-c1c(C)cc2c(C(C)C)c(O)c(O)c(C=O)c2c1O`, the activity change, negative = inhibition was -70.8% (active) and -12.6% (inactive). With `COc1ccc(/C=C/C(=O)c2cc(O)ccc2O)cc1` the activity change, negative = inhibition was 13.6% (inactive). With `COc1ccc(-c2oc3ccccc3c(=O)c2O)cc1OC` the activity change, negative = inhibition was 17.9% (inactive). With `NCCC(O)(P(=O)(O)O)P(=O)(O)O` the activity change, negative = inhibition was -2.86% (inactive). With `CC(=O)c1ccc(NS(C)(=O)=O)c(Oc2ccc(F)cc2F)c1` the activity change, negative = inhibition was 22.3% (inactive). For `COc1ccc2cc1Oc1ccc(cc1)C[C@H]1c3c(cc4c(c3Oc3cc5c(cc3OC)CCN(C)[C@@H]5C2)OCO4)CCN1C`, the activity change, negative = inhibition was 12.1% (inactive) and -4.88% (inactive). For `O=C(O)[C@H](O)[C@@H](O)[C@H](O[C@@H]1O[C@H](CO)[C@H](O)[C@H](O)[C@H]1O)[C@H](O)CO`, the activity change, negative = inhibition was 11.1% (inactive). With `COc1cc2c(cc1OC)Cc1cc(OC)c(OC)cc1Cc1cc(OC)c(OC)cc1C2` the activity change, negative = inhibition was 6.34% (inactive). For `Nc1nc(NCC2CCC(CNS(=O)(=O)c3cccc4ccccc34)CC2)nc2ccccc12` (stereo not given), the activity change, negative = inhibition was -76.7% (active) and -41.2% (inactive). In the case of `O=C(O)CSc1nnc(Br)n1-c1ccc(C2CC2)c2ccccc12`, the activity change, negative = inhibition is reported as 0.38% (inactive). In the case of `CC(=O)OCC(=O)[C@@]1(O)CCC2C3CCC4=CC(=O)C=CC4(C)C3[C@@H](O)C[C@@]21C` (stereo not given in full), the activity change, negative = inhibition is reported as 1.73% (inactive). With `CCOC(=O)c1c(C)n(C)c2ccc(O)cc12` the activity change, negative = inhibition was -6.15% (inactive) and 12.7% (inactive). With `CO[C@H]1C(=O)[C@@]2(C)[C@H]([C@@H](OC(=O)c3ccccc3)[C@@]3(O)C[C@H](OC(=O)[C@H](O)[C@@H](NC(=O)OC(C)(C)C)c4ccccc4)C(C)=C1C3(C)C)[C@]1(OC(C)=O)CO[C@@H]1C[C@H]2OC` the activity change, negative = inhibition was -82.6% (active). For `COc1cc(NC(=O)Nc2cccc(CNC(=O)O[C@H]3CCOC3)c2)ccc1-c1cnco1`, the activity change, negative = inhibition was -79.3% (active). With `O=C1c2ccccc2-n2c1nc1ccccc1c2=O` the activity change, negative = inhibition was -48.4% (inactive). With `O=C(NCCCCN1CCOCC1)c1cc2ccccc2o1` the activity change, negative = inhibition was 0.553% (inactive).
